G9a block – qHTS Assay for Inhibitors of Histone Lysine Methyltransferase G9a. Histone-lysine N-methyltransferase EHMT2 (Homo sapiens), Q96KQ7. G9a H3K9 monomethylation, AlphaScreen, 2 h. Potency, µM (doses to about 102 µM), most hits filed as inhibitors. 350,000 tested, 8.8% active. AID 504332, 2011; also: nearly all actives have a fitted effect of over 75% in size
Target sequence (Q96KQ7 913-1193 limits assumed): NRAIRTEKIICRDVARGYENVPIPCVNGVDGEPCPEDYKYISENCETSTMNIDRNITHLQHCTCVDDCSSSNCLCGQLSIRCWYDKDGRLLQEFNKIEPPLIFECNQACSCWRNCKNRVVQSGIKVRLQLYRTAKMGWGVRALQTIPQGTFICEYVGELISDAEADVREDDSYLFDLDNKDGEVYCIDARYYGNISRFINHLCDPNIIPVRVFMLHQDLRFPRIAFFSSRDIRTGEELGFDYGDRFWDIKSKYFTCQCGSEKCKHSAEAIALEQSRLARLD
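Methyltransferase reactions run at room temperature for 2 h (20 nM enzyme, 500 nM biotin-H3K9 peptide, 20 uM SAM) after a 15 min compound preincubation; product detected by AlphaScreen beads and anti-H3K9me1 antibody.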
ALDH1A1 block – qHTS Assay for Inhibitors of Aldehyde Dehydrogenase 1 (ALDH1A1); Aldehyde dehydrogenase 1A1 (Homo sapiens), P00352; Purified ALDH1A1, NADH fluorescence, propionaldehyde substrate; Potency, µM (highest dose often 75.3 µM), actives largely listed as inhibitors; 220,000 tested, 7.3% active; AID 1030, 2008; active = well fitted inhibition curve with a large enough effect, not every such curve was filed as active; inconclusive = small, poorly fitted or top-dose-only effect, or another doubt; inactive = no such curve, though single readings can be large or run the other way
Lamin A splicing – qHTS Assay for Modulators of Lamin A Splicing. HeLa LMNA splicing GFP/RFP minigene ratio, 48 h. Potency, µM (highest dose often 46.1 µM), actives largely listed as inhibitors. 200,000 tested, 0.01% active. AID 1487, 2009; active = well fitted inhibition curve with a large enough effect in the signal ratio, with a control signal flat, not every such curve was filed as active; inconclusive = small, poorly fitted or top-dose-only effect, or effect the other way, or a change in a side signal; the % refers to the signal ratio
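S3 HeLa stable clones carrying a lamin A-EGFP splicing minigene plus DsRed2 were seeded at 600 cells/well in Opti-MEM with 2% FBS, pin-dosed and incubated 48 h at 37°C. Acumen cytometry (488 nm) gave the GFP/RFP total-intensity ratio.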
JMJD2E inh – qHTS Assay for Inhibitors of Human Jumonji Domain Containing 2E (JMJD2E); Lysine-specific demethylase 4E (Homo sapiens), B2RXH2; JMJD2E catalytic domain, FDH-coupled NADH fluorescence (FDH is formaldehyde dehydrogenase); Potency, µM (highest dose often 57.1 µM), most hits filed as inhibitors; 230,000 tested, 1.6% active; AID 2147, 2009; active = well fitted inhibition curve with a large enough effect, not every such curve was filed as active; inconclusive = small, poorly fitted or top-dose-only effect, or another doubt; inactive = no such curve, though single readings can be large or run the other way; also: nearly all actives have a fitted effect of over 50% in size
miR-21 reporter – qHTS Assay for Modulators of miRNAs and/orActivators of miR-21 | HeLa miR-21 FLuc reporter, luciferase, 48 h | Potency, µM (series often up to 38.3 µM), actives largely listed as activators | 340,000 tested, under 10 active | AID 2288, 2010;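 also: miR-21 action dims this reporter so a rising signal means less miR-21 action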
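Luminescence from a firefly luciferase reporter carrying a miR-21 binding site downstream, stably expressed under a CMV promoter in HeLa cells that make miR-21 endogenously, reports miRNA modulation after 48 h compound exposure up to approximately 40uM final.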
Sfp inh – qHTS Assay for Inhibitors of Bacillus subtilis Sfp phosphopantetheinyl transferase (PPTase) | 4'-phosphopantetheinyl transferase ffp (Bacillus subtilis), Q9F4F7 | Biochemical Sfp PPTase activity, qHTS | Potency, µM, actives largely listed as inhibitors | 310,000 tested, 3.5% active;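 also: the enzyme is Sfp with the accession as filed and its product quenches rhodamine fluorescence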
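Buffer: 50 mM Hepes-Na pH 7.6, 10 mM MgCl2, 0.01% Nonidet P-40, 0.01% BSA. Enzyme 15 nM, pre-exposed to compound 15 min; substrates then added and fluorescence change tracked over 30 min.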
Large screens that a line does not name were inactive; ! = not confirmed by another sample. Only some compounds are listed: those with a hit (about 13% of all), similar ones and a draw of the others. Unless noted, calls follow the shape of the dose curve; as a rule, active = well fitted curve in the direction sought with a large enough effect; inconclusive = small, poorly fitted or top-dose-only effect, or another doubt; inactive = no such curve, though single readings can be large; an effect the other way counts as inactive or inconclusive.

C=CCc1ccccc1OCCSc1nc(-c2ccccc2F)nc2cc(=O)[nH]n12	none (no result: ALDH1A1 block, Lamin A splicing, JMJD2E inh, Sfp inh)
O=C(Nc1cccc(S(=O)(=O)N2CCCC2)c1)c1ccc2c(=O)n3c(nc2c1)CCCCC3	ALDH1A1 block 3.5µM, Lamin A splicing inconclusive, miR-21 reporter inconclusive
COc1ccccc1N1C(=O)CC(N2CCN(c3ccc(F)cc3)CC2)C1=O (configuration not stated)	none (no result: G9a block, ALDH1A1 block, Lamin A splicing, JMJD2E inh)
O=C(NC1CCCCCC1)c1ccc2c(=O)n3c(nc2c1)CCCCC3	ALDH1A1 block 10µM
CSc1cccc(NC(=O)/C=C/c2ccco2)c1	G9a block 28µM, ALDH1A1 block 3.2µM, Sfp inh 56µM
CC(Oc1ccc(F)cc1)C(=O)Nc1sc2c(c1C(=O)NCc1cccnc1)CCCC2 (configuration not stated)	G9a block 44.7µM, Lamin A splicing inconclusive
CC1CN(C(=S)NC(=O)c2cccc([N+](=O)[O-])c2)CC(C)O1 (configuration not stated)	G9a block 14µM, ALDH1A1 block inconclusive
COc1ccc(CNC2CCCCC2C)c(OC)c1 (configuration not stated)	G9a block 14µM
CCOc1cccc(C(=O)NC2=NCCS2)c1	none (no result: G9a block, ALDH1A1 block, Lamin A splicing, JMJD2E inh)
CCCn1ccc2c(OCC(=O)Nc3ccc(F)cc3F)cccc2c1=O	none (no result: ALDH1A1 block, JMJD2E inh, Sfp inh)
CCN(CC)CCN(C(=O)c1ccccc1OC)c1nc2ccc(F)cc2s1	G9a block inconclusive
CS(=O)(=O)Nc1ccccc1C(=O)Nc1cc2c(cc1C(=O)O)OCCCO2	G9a block 8.9µM (no result: ALDH1A1 block, Lamin A splicing, JMJD2E inh)
S=C1Cc2ccccc2N1	G9a block 4.47µM, JMJD2E inh inconclusive, miR-21 reporter inconclusive, Sfp inh 3.16µM (no result: ALDH1A1 block, Lamin A splicing)
O=C(NC1CC1)C1=C[C@@H](c2c[nH]c3ccccc23)C[C@@H](OCc2ccc(CO)cc2)O1	JMJD2E inh 25µM (no result: ALDH1A1 block, Lamin A splicing)
CN1C(=S)N(c2cccnc2)C(=O)/C1=C\c1ccc(C(C)(C)C)cc1	G9a block 40µM, ALDH1A1 block 7.1µM, Lamin A splicing inconclusive, Sfp inh inconclusive
CC1=C(C(=O)Nc2ccccc2)C(c2cccnc2)n2nc(SCc3ccccc3Cl)nc2N1 (configuration not stated)	none (no result: ALDH1A1 block, Lamin A splicing, JMJD2E inh, Sfp inh)
COc1ccc(-c2nc(C#N)c(N3CCC(C)CC3)o2)cc1	G9a block 14.1µM (no result: ALDH1A1 block, Lamin A splicing, JMJD2E inh)
COc1ccc2[nH]c3c(c2c1)CCNC3(C)CCc1ccc(Cl)nc1 (configuration not stated)	none (no result: ALDH1A1 block, Lamin A splicing, JMJD2E inh)
CCOC(=O)C1CCN(CC(C)(C)NS(=O)(=O)c2ccc(Cl)cc2)CC1	G9a block 11µM (no result: ALDH1A1 block, Lamin A splicing, JMJD2E inh)
CCCOC1CCCN(Cc2nc(-c3ccc(C(=O)OC)cc3)no2)C1 (configuration not stated)	none (no result: ALDH1A1 block, Lamin A splicing)
COc1ccccc1NC(=O)c1sc(NC(=O)c2ccco2)c(C#N)c1C	ALDH1A1 block inconclusive
CC1=C(C(=O)OCc2ccccc2)C(c2ccccc2)NC(=O)N1CCCCCC(=O)O (configuration not stated)	G9a block 79.4µM
CCOC(=O)c1c(NC(=O)c2cccnc2)sc(C)c1C	ALDH1A1 block inconclusive
CC1Cc2ccccc2N1CC(=O)NC(=O)NCc1ccco1 (configuration not stated)	G9a block inconclusive, ALDH1A1 block inconclusive, Lamin A splicing inconclusive
Cc1ccccc1-n1nnnc1SCc1ncc(-c2ccccc2)o1	G9a block inconclusive, ALDH1A1 block 10µM, Lamin A splicing inconclusive
O=[N+]([O-])c1c(Nc2cccc(O)c2)cc(Cl)c2nonc12	G9a block 44.7µM, miR-21 reporter inconclusive, Sfp inh 56.2µM (no result: ALDH1A1 block, Lamin A splicing, JMJD2E inh)
C/C(=C\C(=O)C(F)(F)F)Nc1ccc(C(F)(F)F)cc1	ALDH1A1 block 22µM
CC(=O)Nc1ccc(S(=O)(=O)Oc2cccc(/C=N/N=C3/NC(=O)C(CC(=O)O)S3)c2)cc1 (configuration not stated)	G9a block inconclusive, ALDH1A1 block 7.51µM (no result: Lamin A splicing)
CC(=O)n1cc([C@H]2C=C(C(=O)NCc3ccccc3)O[C@@H](OCc3ccc(CO)cc3)C2)c2ccccc21	ALDH1A1 block 16µM, JMJD2E inh inconclusive (no result: Lamin A splicing)
